Screening data (PubChem)
Rows were chosen to be rich in hits. Some 7.4% of all compounds tested hit in one or more screens of this group.
DAT uptake mod: modulates human dopamine transporter uptake under cocaine; LLC-PK1 hDAT cells, [14C]-dopamine uptake with cocaine IC80; actives deviate in either direction; B-score at 10 µM; actives 1.3% (n = 110,000);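 active means Z score or B-score, a plate-position-corrected score, falls beyond the plate's 99.7% confidence bounds, in either direction; inactive means both scores lie inside the 99.7% bounds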
D1 mod: allosteric modulators of human D1 dopamine receptor; P21728; HEK293 D1, CRE-luciferase, dopamine EC30 potentiation; actives deviate in either direction; B-score at 10 µM; actives 5.9% (n = 58,000);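 active means luminescence count or its row- and column-corrected plate score outside the 99.7% band of the plate's sample wells, on either side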
FXIIa inh mix: blocks human factor XIIa in pooled compound mixtures; actives 0.2% (n = 62,000); inhibition, % at 5 µM; purified FXIIa, fluorogenic substrate; P00748
M1 agonist: M1 muscarinic receptor agonism; B-score at 10 µM; actives 3% (n = 64,000); CHO-M1 cells, Fluo-4 calcium fluorescence, agonist mode; active compounds read high; AID 626;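 active means fluorescence rise, raw or as B-score row- and column-corrected plate score, outside the 99.7% band of its plate's samples, either direction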
FXIa inh mix: factor XIa (human) inhibition, mixture screen; P03951; purified FXIa, fluorogenic substrate, pooled mixtures; inhibition, % at 5 µM; actives 0.19% (n = 62,000); AID 680;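 further: each value is inhibition by a whole ten-compound pool holding the compound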
Target sequence (P03951 19-387 limits assumed): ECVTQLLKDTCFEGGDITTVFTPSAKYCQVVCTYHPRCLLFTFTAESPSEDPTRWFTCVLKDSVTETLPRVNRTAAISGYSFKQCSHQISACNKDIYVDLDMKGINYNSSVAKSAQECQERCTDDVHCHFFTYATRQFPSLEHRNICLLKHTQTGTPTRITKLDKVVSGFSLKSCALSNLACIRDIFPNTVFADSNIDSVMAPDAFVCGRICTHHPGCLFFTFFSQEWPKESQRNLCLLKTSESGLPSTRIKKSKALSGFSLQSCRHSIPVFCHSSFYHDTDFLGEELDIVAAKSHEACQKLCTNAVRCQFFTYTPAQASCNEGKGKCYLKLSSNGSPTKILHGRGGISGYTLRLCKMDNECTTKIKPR
Target sequence (P03951 388-625 limits assumed): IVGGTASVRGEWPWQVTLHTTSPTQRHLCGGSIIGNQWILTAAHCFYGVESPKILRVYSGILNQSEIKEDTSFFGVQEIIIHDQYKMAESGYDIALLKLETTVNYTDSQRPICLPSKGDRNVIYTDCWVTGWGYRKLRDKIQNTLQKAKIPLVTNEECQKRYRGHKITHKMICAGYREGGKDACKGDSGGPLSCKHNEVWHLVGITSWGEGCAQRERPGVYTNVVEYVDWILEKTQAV
M1 antag: blocks the rat M1 muscarinic receptor response to acetylcholine; CHO-M1 cells, Fluo-4 calcium, ACh EC80 antagonist mode; active compounds read low; B-score at 10 µM; actives 3.4% (n = 64,000);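 active means calcium fluorescence response, raw or row-and-column corrected B-score, differing from the plate sample mean either way at a set confidence level, mostly lower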
D1 mod confirm: confirmation of human D1 dopamine receptor allosteric modulators. luminescence at 10 µM. actives 88% (n = 2,200). shares compounds with D1 mod. HEK293 D1 CRE-luciferase, dopamine EC30 potentiation; active compounds read high;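 active means luminescence in either of two replicates above the same-plate mean plus 3 SD of the low-dose dopamine control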
D1 no dopamine: activates D1 CRE-luciferase signal without dopamine present; shares compounds with D1 mod; HEK293 D1 CRE-luciferase, luminescence, no dopamine; active compounds read high; luminescence at 10 µM; actives 0.8% (n = 1,900); in the data active means luminescence above about 3900
Isoprot counter: counter-screen for D1 modulators: isoproterenol response in HEK293 cells. shares compounds with D1 mod. HEK293 D1 CRE-luciferase, isoproterenol EC30 counter-screen. calls only at 10 µM. actives 63% (n = 2,200);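 active means luminescence in either replicate above plate mean of wells with a partly effective reference agonist dose plus 3 SD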;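 further: isoproterenol raises cAMP through native beta-adrenoceptor Gs so signal bypasses D1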
Hits are given with their value; 0 = inactive; - = no result given; + = active, no number. Unless noted, no stated cut-off is given here; in the data, active means inhibition above about 20% (passing the limit was not always enough); inactive means the rest.

SMILES | DAT uptake mod | D1 mod | FXIIa inh mix | M1 agonist | FXIa inh mix | M1 antag | D1 mod confirm | D1 no dopamine | Isoprot counter
Cc1ccc(-n2c(=O)cc(N3CC(C)CC(C)C3)[nH]c2=O)cc1 (configuration not stated) | 0 | 3.58 | 0 | 0 | 0 | 0 | 3236 | 0 | 0
C=CCN=C(NC#N)SCc1ccccc1Cl | 0 | 7.4 | 0 | 0 | 0 | 0 | 8148 | - | 0
COC(=O)CN(C#N)c1nc(SC)nc(N(C)C)n1 | 0 | 0 | 0 | 0 | 0 | 0 | - | - | -
COc1ccc(C2=Nn3c(nnc3-c3ccc(OC)cc3)SC2)cc1 | 0 | 8.12 | 0 | 0 | 0 | 0 | 16788 | 0 | +
CSc1cccc(NC(=O)CN(c2ccc(C)cc2C)S(C)(=O)=O)c1 | 0 | 0 | 0 | 0 | 0 | 0 | - | - | -
O=C(O)c1ccc2noc(-c3ccccc3)c2c1 | 0 | 3 | 0 | 0 | 0 | 0 | 0 | 0 | 0
COc1cc2c(cc1OC)CN(C(=O)CCCN1C(=O)c3ccccc3C1=O)CC2 | 0 | 5 | 0 | 0 | 0 | 0 | 7424 | 0 | +
CCSc1nc(N2CCOCC2)c2ccccc2n1 | 0 | 10.4 | 0 | 0 | 0 | 0 | 15840 | - | +
Nc1nnc(CCC2CCCCC2)s1 | - | - | - | 0 | - | 0 | - | - | -
CC(=O)N=c1sc2nc3ccccc3nc2n1N(C(C)=O)C(C)=O | 0 | 2.8 | 0 | 0 | 0 | 0 | 8388 | 0 | 0
COc1cccc2cc(C(=O)Nc3cccnc3N3CCOCC3)c(=O)oc12 | 0 | 0 | 0 | 0 | 0 | 0 | - | - | -
CCN(CC)Cc1c(O)ccc2c(-c3ccccc3)cc(=O)oc12 | 0 | 0 | 0 | 0 | 0 | 0 | - | - | -
CCOC(=O)c1c(NC(=O)c2ccco2)sc2c1CCCC2 | 0 | 0 | 0 | - | 0 | - | - | - | -
O=C(CSc1nnc2scc(-c3ccccc3)n12)NCc1ccc2c(c1)OCO2 | 0 | 7.1 | 0 | - | 0 | - | 15400 | 0 | +
S=C(NCc1ccccn1)Nc1ccc(Cl)cc1Cl | 0 | - | - | - | - | - | - | - | -
CCCCCCn1c(NCC)nc2c1c(=O)[nH]c(=O)n2C | 0 | 5.3 | 0 | 0 | 0 | 0 | 9696 | 0 | +
COCCn1c(C2CCCCC2)nc2sc3ccccc3c(=O)c2c1=O | 0 | 3.37 | 0 | 0 | 0 | 0 | 10064 | - | 0
N#CC1=C(N)n2c(s/c(=C\c3ccco3)c2=O)=C(C#N)C1c1ccco1 (configuration not stated) | 0 | 12 | 0 | 0 | 0 | 0 | 14056 | 0 | 0
COCCn1c(SCCN2CCOCC2)nc2c1c(=O)[nH]c(=O)n2C | 0 | 0 | 0 | 0 | 0 | 0 | - | - | -
c1coc(-c2nc3ccccc3nc2-c2ccco2)c1 | 0 | 6.7 | 0 | 0 | 0 | 0 | 14092 | - | +
CC1CCCN(C(=O)CN2CCN(C(=O)c3ccco3)CC2)C1 (configuration not stated) | 0 | 0 | 0 | 0 | 0 | 0 | - | - | -
Cc1ccc(-n2c(=O)cc(N3CC(C)OC(C)C3)[nH]c2=O)cc1 (configuration not stated) | 0 | - | - | - | - | - | - | - | -
N#Cc1c(N)nc(SCc2ccccc2)c(C#N)c1-c1ccco1 | 0 | 4.25 | - | 0 | - | 0 | 9744 | 0 | +
COC(=O)C(C)Sc1nnc2n(-c3cccc(C)c3)c(=O)c3c4c(sc3n12)CCCC4 (configuration not stated) | 0 | 9.3 | 0 | 0 | 0 | 0 | 16844 | 0 | +
Cc1cc(C)n(-c2c(F)c(F)c(CO)c(F)c2F)n1 | 0 | - | - | - | - | - | - | - | -
SMILES | DAT uptake mod | D1 mod | FXIIa inh mix | M1 agonist | FXIa inh mix | M1 antag | D1 mod confirm | D1 no dopamine | Isoprot counter
O=C1N=C(N2CCOCC2)SC1=C1CCCCC1 | 0 | 0 | 0 | 0 | 0 | 0 | - | - | -
COc1cc2c(cc1OC)CN(C(=O)CSc1n[nH]c(N)n1)CC2 | 0 | 13 | 0 | 0 | 0 | 0 | 16292 | 0 | +
O=C(CCN1C(=O)C2C3C=CC(C3)C2C1=O)N1CCN(c2ccccc2F)CC1 (configuration not stated) | - | 0 | 0 | 0 | 0 | 0 | - | - | -
CC(C)n1nnnc1-c1cccc(Cl)c1 | 0 | - | - | - | - | - | - | - | -
Cc1cccc(NC(=O)CN2CCN(CC(=O)Nc3cccc(C)c3)CC2)c1 | 0 | 0 | 0 | 0 | 0 | 0 | - | - | -
N#Cc1nc(-c2cccs2)oc1NCC1CCCO1 (configuration not stated) | 0 | 12.9 | 0 | 0 | 0 | 0 | 18624 | - | 0
COc1ccc(CN(Cc2cccnc2)S(=O)(=O)c2ccc(-n3cnnn3)c(C)c2)cc1OC | 0 | 3.7 | 0 | 0 | 0 | 0 | 7956 | 0 | 0
COc1ccc(S(=O)(=O)N2CCC(C(=O)N3CCCCC3)CC2)cc1OC | 0 | 7.65 | 0 | 0 | 0 | 0 | 12168 | 0 | +
Cc1cc(SCC#N)n2nc(C)c(-c3ccccc3)c2n1 | 0 | 14 | 0 | 0 | 0 | 0 | 14516 | 0 | +
CCn1c(SCC(=O)NCCOC)nc2sc(C)c(C)c2c1=O | 0 | 0 | 0 | 0 | 0 | 0 | - | - | -
NC(=O)COC(=O)CCCc1nc2ccccc2s1 | 0 | - | - | - | - | - | - | - | -
Cc1ccccc1CS(=O)(=O)CCC(=O)NCCCN1CCN(c2ccccc2F)CC1 | 0 | 0 | 0 | 0 | 0 | 0 | - | - | -
Cn1c(C(=O)N2CCN(C(=O)c3ccco3)CC2)cc2c(=O)n3ccccc3nc21 | 0 | 0 | 0 | 0 | 0 | 0 | - | - | -
COc1ccc(Cc2noc(-c3ccc(OC)c(OC)c3)n2)cc1OC | 0 | 12 | 0 | 0 | 0 | 0 | 10328 | 0 | +
CCCCC(c1nnnn1Cc1ccco1)N1CCN(C(=O)c2ccco2)CC1 (configuration not stated) | 0 | 0 | 0 | 0 | 0 | 0 | - | - | -
CCCS(=O)(=O)N1CCCC(C(=O)NC2CCCCC2)C1 (configuration not stated) | 0 | 0 | 0 | 0 | 0 | 0 | - | - | -
OC(COc1ccc(Cl)c2ccccc12)CN1CCN(c2ccccn2)CC1 (configuration not stated) | - | 0 | 0 | 0 | 0 | 0 | - | - | -
CCn1c(N)c(C(=O)N2CCOCC2)sc1=S | 0 | 0 | 0 | 0 | 0 | 0 | - | - | -
CCN(Cc1ccncc1)C(=O)C1CCN(S(=O)(=O)c2cccs2)CC1 | 0 | - | - | - | - | - | - | - | -
COc1cc2c(cc1OC)C1=C(C#N)CCC(=O)N1CC2 | 0 | 13.1 | - | 0 | - | 0 | 16416 | 0 | +
O=C(NC1CCCCCC1)c1cc2n(n1)C(C(F)(F)F)CC(c1ccco1)N2 (configuration not stated) | 0 | 0 | 0 | 0 | 0 | 0 | - | - | -
O=S(=O)(NC1CCCCCC1)c1cccc2cccnc12 | 0 | 5.54 | 0 | 0 | 0 | 0 | 9760 | 0 | +
Nc1nc(Nc2ccccc2Br)nc(C(F)(F)F)n1 | 0 | 7.3 | 0 | 0 | 0 | 0 | 15052 | 0 | +
CCOC(=O)c1c(N)n[nH]c1-c1ccc(OC)cc1 | 0 | 9 | 0 | 0 | 0 | 0 | 16256 | - | +
Cc1ccc(C(=O)CSc2nnc(-c3ccccc3N)n2C)cc1 | 0 | - | 0 | 0 | 0 | 0 | - | - | -
COc1nc(Nc2cccc(C(F)(F)F)c2)nc(OC)n1 | 0 | 0 | 0 | 0 | 0 | 0 | - | - | -
